# PubChem BioAssay (EPA / NIEHS)
# Inconclusive results are not listed. Active and inactive are the calls of the source. How the source made its calls, unless noted: active means hit-call score of the fitted dose curve at least 0.9, where 1 is the maximum; inactive means score below 0.9.
# Test system: SRY-box transcription factor 17 (SOX17) Protein Expression, Deisenroth Lab, SOX17 (gene 64321)
# Experiment: CCTE_Deisenroth_DEVTOX-GLR_Endo_SOX17: CCTE's DevTox GLR-Endo Assay Evaluation of SRY-box transcription factor 17 (SOX17) Protein Expression, Deisenroth Lab (AID 2284413)
# Outline: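 Seed RUES2-GLR cells 24 h; start endoderm differentiation; dose at 0 and 24 h (1 nM - 200 uM, 10 points); fix at 48 h, stain nuclei, image 5 fields/well; compute SOX17+/total cells vs 0.2% DMSO.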
SMILES,outcome,AC50
O=C(O)c1cccnc1,inactive,
O=C1NC(=O)C(c2ccccc2)(c2ccccc2)N1,inactive,
Cc1cn([C@H]2C=C[C@@H](CO)O2)c(=O)[nH]c1=O,inactive,
CC(=O)CC(c1ccccc1)c1c(O)c2ccccc2oc1=O (stereo not drawn),,100 µM (active)

# Test system: Brachyury (BRA) Protein Expression, TBXT (gene 6862)
# Experiment: CCTE_Deisenroth_DEVTOX-GLR_Endo_BRA: CCTE's DevTox GLR-Endo Assay Evaluation of Brachyury (BRA) Protein Expression, Deisenroth Lab (AID 2284417)
# Procedure: CCTE_Deisenroth_DEVTOX-GLR_Endo assay is a cell-based, multiplex-readout assay that uses RUES2-GLR, a human pluripotent cell line, with measurements taken at 48 hours after chemical dosing in a 384-well microplateCCTE_Deisenroth_DEVTOX-GLR_Endo_BRA is 1 of 4 assay components calculated from the CCTE_Deisenroth_DEVTOX-GLR_Endo assay and it measures the percentage of cells in an mesoderm state. Using a type of inducible fluorescent protein reporter, gain-of-signal activity can be used to understand changes in gene expression with fluorescent microscopy. The percentage of BRA+ cells are determined by calculating the number of BRA+ cells divided by the cell count. To generalize the intended target to other relatable targets, this assay component is annotated to the transcription factor intended target family, where the subfamily is T-box protein.Data from the assay component CCTE_Deisenroth_DEVTOX-GLR_Endo_BRA was analyzed as 1 assay endpoint. The endpoint is the percent BRA+ cell population minus the 0.2% DMSO control in the CCTE_Deisenroth_DEVTOX-GLR_Endo assay. Furthermore, this assay endpoint can be referred to as a secondary readout, because this assay has produced multiple assay endpoints where this one serves as a measure of mesoderm differentiation.
# (§1) All assay protocols are aligned to the DevTox GLR-Endo assay workflow. Cells are seeded into 384-well microplates for 24 hours prior to initiating differentiation in defined media for a total duration of 48 hours. A total of two chemical exposures are administered in 24-hour intervals during the 48-hour differentiation period. At the assay termination point, cells are fixed and stained with a fluorescent dye demarcating the nucleus. High-content imaging is used to acquire brightfield and fluorescent channel images across 5 fields per well. Cell identification and mean biomarker fluorescence intensities are calculated with image analysis software to determine the total cell counts for viability assessment and the biomarker expression frequency for each lineage-dependent assay. A typical experimental design tests a 10-point concentration series (1 nM - 200 uM) for 28 compounds in single technical replicate. Assay plate controls include non-differentiated pluripotent cells (baseline control), lineage-specific differentiated cells (differentiation control), and DMSO solvent exposed differentiated cells (solvent control). Experiments typically comprise a minimum of four experimental replicates (n=4).
SMILES,outcome,AC50
O=C(O)c1cccnc1,inactive,
O=C1NC(=O)C(c2ccccc2)(c2ccccc2)N1,,100 µM (active)
Cc1cn([C@H]2C=C[C@@H](CO)O2)c(=O)[nH]c1=O,inactive,
CC(=O)CC(c1ccccc1)c1c(O)c2ccccc2oc1=O (stereo not drawn),,1.45e-06 µM (active)

# Test system: not listed separately
# Experiment: CCTE_Deisenroth_DEVTOX-GLR_Endo_CellCount: Viability Assessment in CCTE's DevTox GLR-Endo Assay, Deisenroth Lab (AID 2284420)
# Outline: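 RUES2-GLR human pluripotent cells seeded 24 h, then differentiated 48 h with two chemical exposures at 24 h intervals (10-point, 1 nM - 200 uM). Fixed, nuclear-stained, imaged; nuclei counts give % change in cell count versus 0.2% DMSO.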
row,SMILES,outcome
1,O=C(O)c1cccnc1,inactive
2,O=C1NC(=O)C(c2ccccc2)(c2ccccc2)N1,inactive
3,Cc1cn([C@H]2C=C[C@@H](CO)O2)c(=O)[nH]c1=O,inactive
4,CC(=O)CC(c1ccccc1)c1c(O)c2ccccc2oc1=O (stereo not drawn),inactive

# Test system: SRY-box transcription factor 17 (SOX17) Protein Expression, Deisenroth Lab, SOX17 (gene 64321)
# Experiment: CCTE_Deisenroth_DEVTOX-GLR_Pluri_SOX17: CCTE's DevTox GLR-Pluri Assay Evaluation of SRY-box transcription factor 17 (SOX17) Protein Expression, Deisenroth Lab (AID 2284427; active means hit-call score of the fitted dose curve at least 0.9, where 1 is the maximum)
# Outline: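 RUES2-GLR human pluripotent cells were seeded 24 h, then differentiated 48 h in defined media with two chemical exposures 24 h apart (10-point series, 1 nM - 200 uM). Fixed, nuclear-stained cells were imaged; %SOX17+ cells minus 0.2% DMSO control reported.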
row,SMILES,outcome
1,O=C(O)c1cccnc1,inactive
2,Cc1cn([C@H]2C=C[C@@H](CO)O2)c(=O)[nH]c1=O,inactive
3,CC(=O)CC(c1ccccc1)c1c(O)c2ccccc2oc1=O (stereo not drawn),inactive

# Test system: SRY-box transcription factor 2 (SOX2) Protein Expression, Deisenroth Lab, SOX2 (gene 6657)
# Experiment: CCTE_Deisenroth_DEVTOX-GLR_Pluri_SOX2: CCTE's DevTox GLR-Pluri Assay Evaluation of SRY-box transcription factor 2 (SOX2) Protein Expression, Deisenroth Lab (AID 2284428)
# Procedure: CCTE_Deisenroth_DEVTOX-GLR_Pluri assay is a cell-based, multiplex-readout assay that uses RUES2-GLR, a human pluripotent cell line, with measurements taken at 48 hours after chemical dosing in a 384-well microplateCCTE_Deisenroth_DEVTOX-GLR_Pluri_SOX2 is 1 of 4 assay components calculated from the CCTE_Deisenroth_DEVTOX-GLR_Pluri assay and it measures an the percentage of cells in an pluripotent state. Using a type of inducible fluorescent protein reporter, gain-of-signal activity can be used to understand changes in gene expression with fluorescent microscopy. The percentage of SOX2+ cells are determined by calculating the number of SOX2+ cells divided by the cell count. To generalize the intended target to other relatable targets, this assay component is annotated to the transcription factor intended target family, where the subfamily is SRY-related HMG-box.Data from the assay component CCTE_Deisenroth_DEVTOX-GLR_Pluri_SOX2 was analyzed as 1 assay endpoint. The endpoint is the percent change in the SOX2+ cell population relative to the 0.2% DMSO control in the CCTE_Deisenroth_DEVTOX-GLR_Pluri assay. Furthermore, this assay endpoint can be referred to as a primary readout, because this assay has produced multiple assay endpoints where this one serves as a measure of […].
# as §1
SMILES,outcome,AC50
O=C(O)c1cccnc1,inactive,
O=C1NC(=O)C(c2ccccc2)(c2ccccc2)N1,,150 µM (active)
Cc1cn([C@H]2C=C[C@@H](CO)O2)c(=O)[nH]c1=O,inactive,
CC(=O)CC(c1ccccc1)c1c(O)c2ccccc2oc1=O (stereo not drawn),inactive,

# Test system: Brachyury (BRA) Protein Expression, Deisenroth Lab, TBXT (gene 6862)
# Experiment: CCTE_Deisenroth_DEVTOX-GLR_Pluri_BRA: CCTE's DevTox GLR-Pluri Assay Evaluation of Brachyury (BRA) Protein Expression, Deisenroth Lab (AID 2284429; active means hit-call score of the fitted dose curve at least 0.9, where 1 is the maximum)
# Outline: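 An inducible fluorescent BRA reporter in RUES2-GLR cells tracks mesoderm differentiation. Compounds (10 concentrations, 1 nM - 200 uM) are dosed twice within a 48-h differentiation. The endpoint subtracts the 0.2% DMSO control from percent BRA+ cells.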
SMILES,outcome,AC50
O=C(O)c1cccnc1,inactive,
O=C1NC(=O)C(c2ccccc2)(c2ccccc2)N1,,152 µM (active)
Cc1cn([C@H]2C=C[C@@H](CO)O2)c(=O)[nH]c1=O,inactive,
CC(=O)CC(c1ccccc1)c1c(O)c2ccccc2oc1=O (stereo not drawn),inactive,
